# Results as given in PubChem BioAssay.
# Several values for one entry are separate records, joined by “and”; a condition that tells them apart may be missing. Equal values may be shown once. Activity calls are given as the source filed them.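 How the source made its calls, unless noted: active means normalized viability below 100% at a tested concentration; inactive means the rest.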
# Tests used:
# [1] = hESC survival regulators, cell-based (AID 493140; call rule not given here;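 further: cells exposed to compounds for four days before counting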); details: human embryonic stem cell survival screen; stronger effect = higher value
# [2] = liver-stage malaria parasite growth inhibition, primary screen, cell-based, HepG2, luciferase luminescence, HepG2 viability (AID 624349; in the data active means parasite load remaining mostly below about 12%, no sharp cut-off; inactive means mostly above about 10%;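 further: 100% = mean of DMSO negative control wells on the same plate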); details: P. berghei liver stage in HepG2, luciferase luminescence, concentration not given here; parasite load remaining: stronger effect = lower value; viability: measured here: HepG2 viability without parasites
# [3] = stimulators of nuclear beta-catenin in C2C12, primary screen, imaging, WNT3A-conditioned medium, mouse C2C12, NPC library (AID 1117326; in the data active means nuclear beta-catenin stimulation mostly above about 4.2%, no sharp cut-off; inactive means mostly below about 10%); details: stronger effect = higher value
# [4] = stimulators of insulin release from INS-1E, primary screen, cell-based, 5 mM glucose, NPC library (AID 1117329;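 active means compound raises insulin release from rat beta cells at 5 mM glucose, no numeric limit stated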); details: rat INS-1E insulin secretion, at 10 µM, stronger effect = higher value
# [5] = growth inhibition of GSK3B-pretreated HCT116 cells – cell-based, CellTiter-Glo, 0.2 to 20 µM (AID 1117336;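 active means compounds lowering colon cancer cell viability after pretreatment blocking the GSK3B kinase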); details: HCT116 viability after GSK3B inhibitor, at 20 µM, stronger effect = higher value
# [6] = inhibition of endothelial tube formation, primary screen, imaging, VEGF stimulated, CD31 staining, tube area, NPC library (AID 1117340;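 active means compound that reduces growth-factor-driven endothelial tube area in a mixed cell culture, no cutoff stated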); details: VEGF-stimulated ADSC/ECFC co-culture, at 10 µM, stronger effect = higher value
# [7] = glucagon-like peptide 1 release enhancers, primary assay, NCI-H716 cell line, NPC library (AID 1117341;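 active means compound raises GLP1 secretion from the human gut endocrine cells, with no numeric limit stated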); details: NCI-H716 cells, at 10 µM, stronger effect = higher value
# [8] = HCT116 colon cancer cell growth inhibition, primary screen, CellTiter-Glo luminescence, NPC library (AID 1117342;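 active means compounds that lower survival of HCT116 colon cancer cells in the luminescence readout, no numeric limit stated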); details: at 20 µM (top of the series)
# [9] = CellTiter-Glo luminescent readout of SW480 viability loss, NPC library primary (AID 1117343;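 active means compounds that lower viability of the colon cancer cells in the luminescence readout, with no numeric limit stated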); details: CellTiter-Glo luminescence; at 20 µM (top of the series) unless noted
# [10] = decreased DLD-1 cellular survival, CellTiter-Glo luminescent readout, NPC compound collection, primary HTS (AID 1117346;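 active means compounds that lower survival of DLD-1 colon cancer cells in the luminescence readout, no cutoff given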); details: DLD-1 viability, CellTiter-Glo luminescence; at 20 µM (top of the series)
# [11] = differential killing of epithelial or mesenchymal cells, primary screen, imaging, PC-3E GFP, TEM4-18 mCherry, co-culture (AID 1345086;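 active means compounds killing one labelled cell type while sparing the other, by normalised counts and ratio limits, not self-fluorescent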;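 on all read-outs here: cells exposed to compound for 72 h before imaging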;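 on red/green cell ratio (normalised): normalised mesenchymal count divided by normalised epithelial count so high means epithelial killing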); details: imaging cell counts, at 1 µM; for red/green cell ratio (normalised): actives lie on both sides, counts scaled to control wells, 1 = unselective
# [12] = sensitizers of A549 cells to miR-34 induction, primary screen, imaging, A549 dox-inducible miR-34, nuclei and caspase counts (AID 1347080;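 active means compounds whose cell count with miR-34 switched on is under 0.7 times the count with it off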); details: A549 miR-34 inducible, Hoechst nuclei count, 48 h
# [13] = survival rescue of mitochondrial mutant cells in low glucose, primary screen, MELAS cybrids, Rieske KO mouse fibroblasts, CellTiter-Glo (AID 1508586;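 active means mean z-score across replicates of 1.96 or higher in either the MELAS or the Rieske mutant cell line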;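 further: z relative to plate mean and SD of compound and empty wells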)
# [14] = molecular target: NAD(+) hydrolase SARM1 (Homo sapiens) (UniProt Q6SZW1); assay: SARM1 TIR NADase inhibitors, cell lysate, NAD-Glo luminescence (AID 1508614;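 active means compound whose remaining NAD level is above about 45 nM, limit read from the data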); details: SAM-TIR HEK293T lysate NADase, at 1 µM, stronger effect = higher value
# [15] = ovarian cancer cell viability with rucaparib, profiling panel, oncology-focused library, rucaparib conditional (AID 1508598); details: patient-derived ovarian cancer cells, CellTiter-Glo viability, 144 h, stronger effect = lower value
# [16] = measured here: epithelial PC-3E GFP cell survival
# [17] = measured here: mesenchymal TEM4-18 mCherry cell survival
# [18] = stronger effect = lower value, cell number ratio, induced over uninduced
# [19] = measured here: relative caspase fold change +Dox/-Dox
# [20] = measured here: total cells with miR-34 induction, stronger effect = lower value
# [21] = measured here: total cells without miR-34 induction
# [22] = MELAS cybrid survival, CellTiter-Glo 48 h, stronger effect = higher value
# [23] = Rieske KO mouse fibroblast survival, CellTiter-Glo 72 h
# NAD(+) hydrolase SARM1 (Homo sapiens), sequence (Q6SZW1 whole entry, looked up): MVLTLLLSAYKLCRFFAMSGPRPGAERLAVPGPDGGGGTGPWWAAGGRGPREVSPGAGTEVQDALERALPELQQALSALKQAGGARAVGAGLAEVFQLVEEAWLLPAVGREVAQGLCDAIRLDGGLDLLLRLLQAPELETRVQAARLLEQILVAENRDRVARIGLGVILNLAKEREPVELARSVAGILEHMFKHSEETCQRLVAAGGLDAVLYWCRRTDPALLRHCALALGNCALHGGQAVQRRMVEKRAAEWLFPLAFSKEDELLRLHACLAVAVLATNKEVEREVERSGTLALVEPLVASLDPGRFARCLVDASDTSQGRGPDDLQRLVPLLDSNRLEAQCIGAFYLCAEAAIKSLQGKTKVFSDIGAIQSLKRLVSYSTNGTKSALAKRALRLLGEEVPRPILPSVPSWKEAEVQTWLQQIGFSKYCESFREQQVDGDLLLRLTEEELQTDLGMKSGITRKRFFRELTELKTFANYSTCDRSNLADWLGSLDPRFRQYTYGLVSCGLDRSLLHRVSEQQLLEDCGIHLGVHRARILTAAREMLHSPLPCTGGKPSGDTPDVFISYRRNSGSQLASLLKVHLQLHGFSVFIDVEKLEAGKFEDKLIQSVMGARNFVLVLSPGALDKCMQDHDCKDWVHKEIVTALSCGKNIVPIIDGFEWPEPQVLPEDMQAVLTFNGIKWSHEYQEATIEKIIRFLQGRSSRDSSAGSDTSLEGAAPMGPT
structure (smiles),measurement,setting,value
CCN(CC)C(=O)c1ccc(O)c(OC)c1,survival,[1],14.3 (inactive)
same,parasite load remaining,[2],98.8% (inactive) and 82.6% (inactive) and 34.4% (inactive)
same,viability,[2],116% and 78.8% and 105%
same,nuclear beta-catenin stimulation,[3]; at 10 µM,0.4% (inactive)
same,nuclear beta-catenin stimulation,"[3]; stimulation, at 2 µM",-0.5%
same,insulin secretion stimulation,[4],-1.1% (inactive)
same,viability decrease,[5],-5.6% (inactive)
same,tube area decrease,[6],19.7% (inactive)
same,GLP1 secretion stimulation,[7],-0.9% (inactive)
same,inhibition of viability,[8],-33.9% (inactive)
same,viability decrease (inhibition),[9],107% (active)
same,viability decrease (inhibition),[10],-2.25% (inactive)
same,red/green cell ratio (normalised),[11],1.01 (inactive)
same,normalised cell number,[11]; [16],1.04
same,normalised cell number,[11]; [17],1.06
same,fold change,[12]; [18],0.99 (inactive) and 0.899 (inactive) and 0.849 (inactive)
same,fold change,[12]; [19],1.08 and 1.38 and 3.96
same,cell count,[12]; [20],10300 and 8560 and 11800
same,cell count,[12]; [21],10400 and 9520 and 13900
same,z-score,[13]; [22],-0.598 (inactive)
same,z-score,[13]; [23],-0.406
same,remaining NAD,[14],10 nM (inactive)
CN(N=O)C(=O)N[C@@H]1[C@@H](O)[C@H](O)[C@@H](CO)O[C@@H]1O,parasite load remaining,[2],90.3% (inactive) and 138% (inactive) and 42.6% (inactive)
same,viability,[2],97.3% and 74.3% and 97.4%
same,nuclear beta-catenin stimulation,[3]; at 10 µM,0.9% (inactive)
same,nuclear beta-catenin stimulation,"[3]; stimulation, at 2 µM",2.9%
same,insulin secretion stimulation,[4],0.5% (inactive)
same,viability decrease,[5],-5.6% (inactive)
same,tube area decrease,[6],10.3% (inactive)
same,GLP1 secretion stimulation,[7],0.8% (inactive)
same,inhibition of viability,[8],-6.13% (inactive)
same,viability decrease (inhibition),[9],42% (inactive)
same,viability decrease (inhibition),[10],-37.7% (inactive)
same,red/green cell ratio (normalised),[11],1.14 (inactive)
same,normalised cell number,[11]; [16],0.95
same,normalised cell number,[11]; [17],1.08
same,fold change,[12]; [18],0.837 (inactive) and 0.877 (inactive)
same,fold change,[12]; [19],1.24 and 1.12
same,cell count,[12]; [20],8550 and 11000
same,cell count,[12]; [21],10200 and 12600
same,z-score,[13]; [22],0.426 (inactive)
same,z-score,[13]; [23],0.385
same,viability,"[15]; at 0.000305 µM, OCI-C5x cells, with rucaparib 10 µM, 100% = cells with rucaparib alone",107% (inactive)
same,viability,"[15]; at 0.000305 µM, OCI-C5x cells, without rucaparib",111% (inactive)
same,viability,"[15]; at 0.000305 µM, OCI-P5x cells, with rucaparib 20 µM, 100% = cells with rucaparib alone",108% (inactive)
same,viability,"[15]; at 0.000305 µM, OCI-P5x cells, without rucaparib",121% (inactive)
same,viability,"[15]; at 0.00122 µM, OCI-C5x cells, with rucaparib 10 µM, 100% = cells with rucaparib alone",110% (inactive)
same,viability,"[15]; at 0.00122 µM, OCI-C5x cells, without rucaparib",114% (inactive)
same,viability,"[15]; at 0.00122 µM, OCI-P5x cells, with rucaparib 20 µM, 100% = cells with rucaparib alone",101% (inactive)
same,viability,"[15]; at 0.00122 µM, OCI-P5x cells, without rucaparib",115% (inactive)
same,viability,"[15]; at 0.00488 µM, OCI-C5x cells, with rucaparib 10 µM, 100% = cells with rucaparib alone",102% (inactive)
same,viability,"[15]; at 0.00488 µM, OCI-C5x cells, without rucaparib",121% (inactive)
same,viability,"[15]; at 0.00488 µM, OCI-P5x cells, with rucaparib 20 µM, 100% = cells with rucaparib alone",97.2% (active)
same,viability,"[15]; at 0.00488 µM, OCI-P5x cells, without rucaparib",113% (inactive)
same,viability,"[15]; at 0.0195 µM, OCI-C5x cells, with rucaparib 10 µM, 100% = cells with rucaparib alone",111% (inactive)
same,viability,"[15]; at 0.0195 µM, OCI-C5x cells, without rucaparib",114% (inactive)
same,viability,"[15]; at 0.0195 µM, OCI-P5x cells, with rucaparib 20 µM, 100% = cells with rucaparib alone",100% (inactive)
same,viability,"[15]; at 0.0195 µM, OCI-P5x cells, without rucaparib",116% (inactive)
same,viability,"[15]; at 0.0781 µM, OCI-C5x cells, with rucaparib 10 µM, 100% = cells with rucaparib alone",106% (inactive)
same,viability,"[15]; at 0.0781 µM, OCI-C5x cells, without rucaparib",122% (inactive)
same,viability,"[15]; at 0.0781 µM, OCI-P5x cells, with rucaparib 20 µM, 100% = cells with rucaparib alone",104% (inactive)
same,viability,"[15]; at 0.0781 µM, OCI-P5x cells, without rucaparib",112% (inactive)
same,viability,"[15]; at 0.313 µM, OCI-C5x cells, with rucaparib 10 µM, 100% = cells with rucaparib alone",106% (inactive)
same,viability,"[15]; at 0.313 µM, OCI-C5x cells, without rucaparib",126% (inactive)
same,viability,"[15]; at 0.313 µM, OCI-P5x cells, with rucaparib 20 µM, 100% = cells with rucaparib alone",98.9% (active)
same,viability,"[15]; at 0.313 µM, OCI-P5x cells, without rucaparib",113% (inactive)
same,viability,"[15]; at 1.25 µM, OCI-C5x cells, with rucaparib 10 µM, 100% = cells with rucaparib alone",97.9% (active)
same,viability,"[15]; at 1.25 µM, OCI-C5x cells, without rucaparib",109% (inactive)
same,viability,"[15]; at 1.25 µM, OCI-P5x cells, with rucaparib 20 µM, 100% = cells with rucaparib alone",87.8% (active)
same,viability,"[15]; at 1.25 µM, OCI-P5x cells, without rucaparib",105% (inactive)
same,viability,"[15]; at 5 µM, OCI-C5x cells, with rucaparib 10 µM, 100% = cells with rucaparib alone",103% (inactive)
same,viability,"[15]; at 5 µM, OCI-C5x cells, without rucaparib",101% (inactive)
same,viability,"[15]; at 5 µM, OCI-P5x cells, with rucaparib 20 µM, 100% = cells with rucaparib alone",87.3% (active)
same,viability,"[15]; at 5 µM, OCI-P5x cells, without rucaparib",98.1% (active)
